Laboratory results: PubChem BioAssay (EPA / NIEHS)
Activity calls are given as the source filed them. Rule for the calls: active = hit-call score of the fitted dose curve at least 0.9, where 1 is the maximum; inactive = score below 0.9.

What follows are molecules tested on E-selectin (Homo sapiens) (UniProt P16581) (assay: BSK_SAg_Eselectin: BioMAP Diversity Plus: SAg Assay for Eselectin Biomarker Activity (AID 2283091)). Conditions: primary human HUVEC with PBMC; actives raise or lower the signal.
Outline: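 Cell-surface E-selectin is read by ELISA at 24 h in the SAg co-culture of HUVEC and PBMC. Curves are fitted in both directions relative to DMSO. Parallel SRB total-protein staining tracks overt toxicity.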

E-selectin (Homo sapiens), sequence (P16581 whole entry, looked up): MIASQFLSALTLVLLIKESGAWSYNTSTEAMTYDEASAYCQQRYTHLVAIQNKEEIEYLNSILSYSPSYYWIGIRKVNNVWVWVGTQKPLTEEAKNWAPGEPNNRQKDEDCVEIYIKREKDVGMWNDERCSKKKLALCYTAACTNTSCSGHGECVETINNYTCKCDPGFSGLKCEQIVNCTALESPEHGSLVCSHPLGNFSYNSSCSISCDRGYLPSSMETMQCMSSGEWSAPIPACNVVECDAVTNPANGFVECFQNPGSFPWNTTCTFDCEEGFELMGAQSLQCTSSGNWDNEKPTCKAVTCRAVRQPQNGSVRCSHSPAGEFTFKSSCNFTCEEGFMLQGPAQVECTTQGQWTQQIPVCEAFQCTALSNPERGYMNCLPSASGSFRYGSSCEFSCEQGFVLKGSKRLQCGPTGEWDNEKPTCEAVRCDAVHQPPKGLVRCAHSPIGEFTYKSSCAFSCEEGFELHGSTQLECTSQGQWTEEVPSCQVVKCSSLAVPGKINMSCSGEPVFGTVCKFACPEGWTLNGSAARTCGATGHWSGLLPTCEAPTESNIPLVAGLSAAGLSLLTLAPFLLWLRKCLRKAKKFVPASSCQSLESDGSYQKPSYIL

SMILES	outcome	AC50
CN(C)C(=O)Cl	inactive	
CCC(C)(C)c1ccc(O)cc1	inactive	
CCOP(=S)(OCC)SCn1nnc2ccccc2c1=O		15.9 µM (active)
c1cc2c3c(cccc3c1)CC2	inactive	
O=c1ssc(Cl)c1Cl		4.28 µM (active)
O=S(=O)(F)C(F)(F)C(F)(F)C(F)(F)C(F)(F)C(F)(F)C(F)(F)C(F)(F)C(F)(F)F	inactive	
CCOP(=S)(S)OCC	inactive	
OCC(F)(F)OC(F)(F)C(F)(F)OC(F)(F)CO	inactive	
ClC(Cl)(Cl)c1ccccc1	inactive	
CC(Cc1ccc(OCC(=O)O)cc1)NCC(O)c1csc(C(F)(F)F)n1 (stereo not given)	inactive	
CC(C)(C)c1ccc(O)cc1	inactive	
O=C(O)C(F)(F)OC(F)(F)C(F)(F)OC(F)(F)C(=O)O	inactive	
c1ccc(OP(Oc2ccccc2)Oc2ccccc2)cc1	inactive	
NC(=O)C(F)(F)C(F)(F)F	inactive	
O=[N+]([O-])c1ccccc1	inactive	
Nc1ccc(Cl)cc1	inactive	
O=[N+]([O-])c1ccc(Cl)c(Cl)c1	inactive	
CCOP(=S)(Oc1ccc([N+](=O)[O-])cc1)c1ccccc1 (stereo not given)	inactive	
CC(C)(C)OOC(C)(C)C	inactive	
CCCCN(CCCC)N=O	inactive	
Cc1ccc(O)cc1C	inactive	
O=C(O)C(Cl)Cl	inactive	
c1nc[nH]n1	inactive	
c1ccc2c(c1)Nc1ccccc1S2	inactive	
COP(=O)(CCC(=O)NCO)OC	inactive	
CCOS(=O)(=O)OCC	inactive	
Nc1ccc([N+](=O)[O-])cc1Cl	inactive	

The molecules below were run on Monokine induced gamma interferon (MIG), CXCL9 (gene 4283) (assay: BSK_SAg_MIG: BioMAP Diversity Plus: SAg Assay for Monokine induced gamma interferon (MIG) Biomarker Activity (AID 2283092)). Conditions: primary human HUVEC with PBMC; actives raise or lower the signal.
Outline: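 Measures CXCL9 protein by ELISA in a human vascular primary-cell co-culture (umbilical vein endothelium with PBMC) 24 h after chemical addition. Activity is scored up or down from the DMSO control.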

SMILES	outcome	AC50
CN(C)C(=O)Cl	inactive	
CCC(C)(C)c1ccc(O)cc1	inactive	
CCOP(=S)(OCC)SCn1nnc2ccccc2c1=O	inactive	
c1cc2c3c(cccc3c1)CC2	inactive	
O=c1ssc(Cl)c1Cl		9 µM (active)
O=S(=O)(F)C(F)(F)C(F)(F)C(F)(F)C(F)(F)C(F)(F)C(F)(F)C(F)(F)C(F)(F)F	inactive	
CCOP(=S)(S)OCC	inactive	
OCC(F)(F)OC(F)(F)C(F)(F)OC(F)(F)CO	inactive	
ClC(Cl)(Cl)c1ccccc1	inactive	
CC(Cc1ccc(OCC(=O)O)cc1)NCC(O)c1csc(C(F)(F)F)n1 (stereo not given)	inactive	
CC(C)(C)c1ccc(O)cc1	inactive	
O=C(O)C(F)(F)OC(F)(F)C(F)(F)OC(F)(F)C(=O)O	inactive	
c1ccc(OP(Oc2ccccc2)Oc2ccccc2)cc1	inactive	
OCC1CO1 (stereo not given)	inactive	
NC(=O)C(F)(F)C(F)(F)F	inactive	
O=[N+]([O-])c1ccccc1	inactive	
Nc1ccc(Cl)cc1	inactive	
O=[N+]([O-])c1ccc(Cl)c(Cl)c1	inactive	
CCOP(=S)(Oc1ccc([N+](=O)[O-])cc1)c1ccccc1 (stereo not given)	inactive	
CC(C)(C)OOC(C)(C)C	inactive	
CCCCN(CCCC)N=O	inactive	
Cc1ccc(O)cc1C	inactive	
O=C(O)C(Cl)Cl	inactive	
c1nc[nH]n1	inactive	
c1ccc2c(c1)Nc1ccccc1S2	inactive	
COP(=O)(CCC(=O)NCO)OC	inactive	
CCOS(=O)(=O)OCC	inactive	
Nc1ccc([N+](=O)[O-])cc1Cl	inactive	
